This experiment deals with Vero E6 infected with SARS-CoV-2. The experiment is described as follows: SARS-CoV-2 infection rate relative to infected DMSO; higher = more infection, active = 60 or less. The settings on record: 24 h.
For `NC(=O)N/N=C/c1ccc([N+](=O)[O-])o1` [nitrofurazone] (10 µM), the SARS-CoV-2 infection rate was 105% (inactive).

For `Cc1cccc(C)c1NC(=O)c1ccc(N)cc1` [ameltolide] (10 µM), the SARS-CoV-2 infection rate was 109% (inactive).

`COc1c(C)c2c(c(O)c1C/C=C(\C)CCC(=O)O)C(=O)OC2` [mycophenolic-acid] (10 µM): the SARS-CoV-2 infection rate was 114% (inactive).

As to `O=C(c1cccc(Br)c1)N1CCC(N2CCCC2)CC1` (10 µM), the SARS-CoV-2 infection rate was 106% (inactive).

Consider `CCCc1cc(C)[nH]c(=O)c1CNC(=O)c1cc(-c2ccc(N3CCN(C(C)C)CC3)nc2)cc2c1cnn2C(C)C` (10 µM), for which the SARS-CoV-2 infection rate is 110% (inactive).

For the compound `CC1Nc2ccc(Cl)cc2S(=O)(=O)N1` (centres undefined) (10 µM), the SARS-CoV-2 infection rate was 100% (inactive).

As for `Cn1c(=O)c2[nH]c(Br)nc2n(C)c1=O` [pamabrom] (10 µM), the SARS-CoV-2 infection rate was 101% (inactive).

As for `O=C(OCC(O)CO)c1ccccc1Nc1ccnc2cc(Cl)ccc12` (centres undefined) [glafenine] (10 µM), the SARS-CoV-2 infection rate was 83% (inactive).

For `CCCOc1ccc2[nH]c(NC(=O)OC)nc2c1` [oxibendazole] (10 µM), the SARS-CoV-2 infection rate was 118% (inactive).

As to `CS(=O)(=O)OCCCCOS(C)(=O)=O` [busulfan] (10 µM), the SARS-CoV-2 infection rate is 102% (inactive).

As to `O=C(c1ccc(C(=O)N2CCC(N3CCCC3)CC2)c(Nc2ccccc2)c1)N1CCC(N2CCCC2)CC1` (10 µM), the SARS-CoV-2 infection rate was 114% (inactive).

Regarding `Clc1cccc(Nc2nnc(-c3ccccc3)c3ccccc23)c1` (10 µM), the SARS-CoV-2 infection rate was 94% (inactive).

In the case of `CC(C)c1ccc(CC(=O)N2CCC[C@@H](c3cccc(OC(C)(C)C(=O)O)c3)C2)cc1` (10 µM), the SARS-CoV-2 infection rate was 96% (inactive).

Consider `COc1ccc(-c2ccc3cc(C(=O)O)ccc3c2)cc1C12CC3CC(CC(C3)C1)C2` [adapalene] (10 µM), for which the SARS-CoV-2 infection rate is 104% (inactive).

Take `CCNC(=O)N1CCN(CCCC(c2ccc(F)cc2)c2ccc(F)cc2)CC1` [amperozide] (10 µM): the SARS-CoV-2 infection rate is 108% (inactive).

For the compound `COc1ccc(N(C)c2nc(C)nc3ccccc23)cc1` [verubulin] (10 µM), the SARS-CoV-2 infection rate was 95% (inactive).

Take `O=C(Nc1cc(C(F)(F)F)ccc1O)Nc1cc(C(F)(F)F)ccc1O` (10 µM): the SARS-CoV-2 infection rate was 104% (inactive).

For the compound `Cc1c(C)c2c(c(C)c1O)CCC(C)(C(=O)O)O2` (centres undefined) [trolox] (0.833333 µM), the SARS-CoV-2 infection rate was 98.5% (inactive).

In the case of `O=C1C2C=Nc3ccccc3C2=NN1c1ccc(Cl)cc1` (centres undefined) (10 µM), the SARS-CoV-2 infection rate was 120% (inactive).

For `Fc1ccc2c(CCNCc3cccc(OCC(F)(F)C(F)F)c3)c[nH]c2c1` [idalopirdine] (10 µM), the SARS-CoV-2 infection rate was 114% (inactive).

Consider `O=C(NC1(c2ccccc2)CC1)c1c(CN2CCC(N3CCCCC3)CC2)c(-c2cccc(C(F)(F)F)c2)nc2cc(Br)ccc12` (0.833333 µM), for which the SARS-CoV-2 infection rate is 112% (inactive).

As to `CC(C)CN(C[C@@H](OP(=O)(O)O)[C@H](Cc1ccccc1)NC(=O)O[C@H]1CCOC1)S(=O)(=O)c1ccc(N)cc1` [fosamprenavir] (10 µM), the SARS-CoV-2 infection rate was 109% (inactive).

Regarding `OC(c1ccccc1)(c1ccccc1)C1CCNCC1` [azacyclonol] (10 µM), the SARS-CoV-2 infection rate is 110% (inactive).

For `CC(O)(P(=O)(O)O)P(=O)(O)O` [etidronic-acid] (10 µM), the SARS-CoV-2 infection rate was 103% (inactive).

As for `COCCCC/C(=N\OCCN)c1ccc(C(F)(F)F)cc1` [fluvoxamine] (10 µM), the SARS-CoV-2 infection rate is 90% (inactive).

As to `Cc1cccc(-c2nn3c(c2-c2ccnc4ccc(C(N)=O)cc24)CCC3)n1` (10 µM), the SARS-CoV-2 infection rate was 100% (inactive).

As for `O[C@H]1CC[C@H](Nc2ncc3nc(Nc4c(F)cc(F)cc4F)n([C@H]4CCOC4)c3n2)CC1` (0.833333 µM), the SARS-CoV-2 infection rate was 101% (inactive).

Consider `CNCCCC1(c2ccccc2)OC(C)(C)c2ccccc21` (centres undefined) [talopram] (10 µM), for which the SARS-CoV-2 infection rate was 111% (inactive).

As to `CC[C@]12CCCN3CCc4c(n(c5ccccc45)[C@@](O)(C(=O)OC)C1)[C@@H]32` [vincamine] (10 µM), the SARS-CoV-2 infection rate was 99% (inactive).

For `CCc1ccc(C2=CC(C)(C)Sc3ccc(C#Cc4ccc(C(=O)O)cc4)cc32)cc1` (10 µM), the SARS-CoV-2 infection rate is 111% (inactive).

As to `NC[C@H]1O[C@H](O[C@H]2[C@H](O)[C@@H](O[C@H]3O[C@H](CO)[C@@H](O)[C@H](N)[C@H]3O)[C@H](N)C[C@@H]2N)[C@H](O)[C@@H](O)[C@@H]1O` [kanamycin] (10 µM), the SARS-CoV-2 infection rate was 100% (inactive).

Consider `CC(C)(C)C(=O)OCC(=O)[C@H]1CC[C@H]2[C@@H]3CCC4=CC(=O)CC[C@]4(C)[C@H]3CC[C@]12C` [desoxycorticosterone-pivalate] (10 µM), for which the SARS-CoV-2 infection rate was 106% (inactive).

In the case of `N=C(N)N` [guanidine] (0.833333 µM), the SARS-CoV-2 infection rate is 118% (inactive).

On to `COc1ccc(CNC(=O)c2cc(-c3cncc(C)c3)ncc2-c2nccs2)nc1OC` (10 µM), for which the SARS-CoV-2 infection rate is 100% (inactive).

`Clc1ccc(C(Cn2ccnc2)OCc2ccc(Sc3ccccc3)cc2)c(Cl)c1` (centres undefined) [fenticonazole] (10 µM): the SARS-CoV-2 infection rate is 114% (inactive).

In the case of `C[Se]C[C@H](N)C(=O)O` [Se-methylselenocysteine] (10 µM), the SARS-CoV-2 infection rate was 102% (inactive).

Regarding `c1cncc(CN2CCC(n3ncc4c(N5CCOCC5)nc(-c5ccc6[nH]ccc6c5)nc43)CC2)c1` (0.833333 µM), the SARS-CoV-2 infection rate is 69% (inactive).

In the case of `COc1ccc(CCN2CCN(CCCc3ccccc3)CC2)cc1OC` [cutamesine] (10 µM), the SARS-CoV-2 infection rate was 106% (inactive).

For `CC(C)N(C[C@H]1O[C@@H](n2cnc3c(N)ncnc32)[C@H](O)[C@@H]1O)[C@H]1C[C@@H](CCc2nc3cc(C(C)(C)C)ccc3[nH]2)C1` (10 µM), the SARS-CoV-2 infection rate was 110% (inactive).
